In PubChem BioAssay (EPA / NIEHS):
“And” between values parts separate entries of the source, which are not always exact repeats. Equal entries are not always repeated. Some compounds were tested as several samples or in several runs, with calls that do not always agree. The source made the active and inactive calls. Rule for the calls: active = hit-call score of the fitted dose curve at least 0.9, where 1 is the maximum; inactive = score below 0.9.

These compounds were tested on CD69, CD69 (gene 969) (assay: BSK_SAg_CD69: BioMAP Diversity Plus: SAg Assay for CD69 Biomarker Activity (AID 2283089)). Settings: primary human HUVEC with PBMC; actives raise or lower the signal.
Description: BSK_SAg is a cell-based, multiplexed-readout assay that uses umbilical vein endothelium and peripheral blood mononuclear cells, a human vascular primary cell co-culture, with measurements taken at 24 hours after chemical dosing in a 96-well plate.BSK_SAg_CD69 is one of 10 assay component(s) measured or calculated from the BSK_SAg assay. It is designed to make measurements of enzyme-linked immunosorbent assay, a form of binding reporter, as detected with fluorescence intensity signals by Enzyme-linked immunosorbent assay technology.Data from the assay component BSK_SAg_CD69 was analyzed into 1 assay endpoint. This assay endpoint, BSK_SAg_CD69, was analyzed with bidirectional fitting relative to DMSO as the negative control and baseline of activity. Using a type of binding reporter, gain or loss-of-signal activity can be used to understand changes in the signaling as they relate to the gene CD69. Furthermore, this assay endpoint can be referred to as a primary readout, because this assay has produced multiple assay endpoints where this one serves a signaling function. To generalize the intended target to other relatable targets, this assay endpoint is annotated to the cytokine intended target family, where the subfamily is inflammatory factor.
The levels of cell surface (or secreted, indicated by the prefix "s") biomarker endpoints were measured by ELISA. Overt cytotoxicity to cells in confluent adherent cultures (all systems other than the BT system) was assessed by measuring total protein levels using sulforhodamine B (SRB) staining in parallel cultures at the time of biomarker measurements, indicated as SRB endpoints. For proliferation assays for adherent cell types, individual cell types are cultured at sub-confluence and relative cell numbers quantified by SRB staining at time points optimized for each system (48 h: 3C and CASM3C systems; 72 h: BT and HDF3CGF systems; 96 h: SAg system). SRB was performed by staining cells with 0.1% SRB after fixation with 10% TCA and reading wells at 560 nm.Viability and proliferation of PBMC (T cells) was quantified by Alamar Blue reduction for the SAg and BT systems. For PBMC viability (referred to as PBMC Cytotoxicity within the assay endpoint names), cells were plated (75,000/well in a 96-well plate) and then chemical samples added for 1 h before addition of activators, SEB and TSST-1 (20 ng/mL final concentration each). Cells were incubated for 90 h. Then, Alamar Blue (20 uL/well) (Invitrogen, Cat DAL1100) was added for 6 h, and the plates were read with a fluorescence microplate reader at 546/580 nm (excitation/emission). For PBMC proliferation, cells were plated and activated as above but incubated for only 16 h prior to addition of Alamar Blue. Plates were read after 6 h.
O=C(O)C(F)(F)C(F)(F)C(F)F was tested, and the outcome was “inactive”.
With C=CC(F)(F)C(F)(F)C(F)(F)C(F)(F)C(F)(F)C(F)(F)C(F)(F)C(F)(F)F the outcome was “inactive”.
In the case of Nc1ccc([N+](=O)[O-])cc1O, the outcome is reported as “inactive”.
In the case of CCO[Si](CCC(F)(F)C(F)(F)C(F)(F)C(F)(F)C(F)(F)C(F)(F)F)(OCC)OCC, the outcome is reported as “inactive”.
With CC(C)(C)C(=O)CC(=O)C(F)(F)C(F)(F)C(F)(F)F the outcome was “inactive”.
In the case of CCc1c(Br)c(Br)c(Br)c(Br)c1Br, the outcome is reported as “inactive”.
With N=C(N)C(F)(F)C(F)(F)C(F)(F)C(F)(F)C(F)(F)C(F)(F)C(F)(F)F the outcome was “inactive” and the AC50 was 51 µM (active).
O=C(O)C(F)(OC(F)(F)C(F)(OC(F)(F)C(F)(F)C(F)(F)F)C(F)(F)F)C(F)(F)F (stereo not given) was tested, and the outcome was “inactive”.
In the case of O=C(O)C(F)(F)C(F)(F)C(F)(F)C(F)(F)C(F)(F)C(F)(F)C(F)(F)C(F)(F)C(F)(F)C(F)(F)C(F)(F)C(F)(F)F, the outcome is reported as “inactive”.
In the case of OCC(F)(F)C(F)(F)C(F)(F)C(F)(F)C(F)(F)C(F)(F)F, the outcome is reported as “inactive”.
With FC(F)(F)C(F)(F)C(F)(F)C(F)(F)C(F)(F)C(F)(F)CCS the outcome was “inactive”.
With CCN(CC)c1ccc2c(C)cc(=O)oc2c1 the outcome was “inactive”.
NC(=O)C(F)(F)C(F)(F)C(F)(F)C(F)(F)F was tested, and the outcome was “inactive”.
FC1CC(F)(F)C(F)(F)C1(F)F (stereo not given) was tested, and the outcome was “inactive”.
For O=C(O)C(F)(F)C(F)(F)C(F)(F)C(F)(F)F, the outcome was “inactive”.
In the case of FC(F)(F)C(F)(F)C(F)(F)N(C(F)(F)C(F)(F)C(F)(F)F)C(F)(F)C(F)(F)C(F)(F)F, the outcome is reported as “inactive”.
In the case of C=CC(=O)OCC(F)(F)C(F)(F)C(F)(F)C(F)(F)COC(=O)C=C, the AC50 is reported as 14.5 µM (active) and 17.3 µM (active).
For CCc1ccc(C(c2ccc(CC)cc2)C(Cl)Cl)cc1, the AC50 was 15.1 µM (active).
For CC(=O)Nc1ccc(N=Nc2cc(C)ccc2O)cc1, the AC50 was 5.73 µM (active).
In the case of OCC(F)(F)C(F)(F)C(F)(F)F, the outcome is reported as “inactive”.
FC(F)(F)C(F)(F)C(F)(F)C(F)(F)C(F)(F)C(F)(F)C(F)(F)C(F)(F)F was tested, and the outcome was “inactive”.
For Cc1ccc(S(=O)(=O)OCC(F)(F)C(F)(F)C(F)(F)C(F)(F)C(F)(F)C(F)F)cc1, the outcome was “inactive”.
For O=S(=O)(OCC(F)F)C(F)(F)F, the outcome was “inactive”.
O[Si](c1ccccc1)(c1ccccc1)c1ccccc1 was tested, and the AC50 was 31.7 µM (active).
For CCCCCCCOC(=O)c1ccccc1C(=O)OCCCCCCC, the outcome was “inactive”.
With O=C(O)C(F)(F)C(F)(F)F the outcome was “inactive”.
With O=C(O)C(F)(F)C(F)(F)OC(F)(F)F the outcome was “inactive”.
With FC(F)(F)C(F)(F)C(F)(F)C(F)(F)C(F)(F)CCI the outcome was “inactive”.
In the case of FC(F)(F)C(F)(F)C(F)(F)C(F)(F)C(F)(F)C(F)(F)C(F)(F)C(F)(F)CCS, the outcome is reported as “inactive”.
For C=C(C)C(=O)OCC(F)(F)C(F)(F)C(F)(F)C(F)(F)C(F)(F)C(F)(F)C(F)(F)F, the outcome was “inactive”.
In the case of CCCCOCCOCCOC(=O)CCCCC(=O)OCCOCCOCCCC, the outcome is reported as “inactive”.
CCCCCCOC(=O)c1ccccc1O was tested, and the AC50 was 39.3 µM (active) and 45.2 µM (active).
With CO[Si](OC)(c1ccccc1)c1ccccc1 the outcome was “inactive”.
For C=CC/C=C/C/C=C/C/C=C/C, the outcome was “inactive”.
For CCCCCCCCCCCCCCCC[N+](C)(C)Cc1ccccc1, the AC50 was 12.4 µM (active).
In the case of O=C(O)C(F)(OC(F)(F)C(F)(OC(F)(F)C(F)(OC(F)(F)C(F)(F)C(F)(F)F)C(F)(F)F)C(F)(F)F)C(F)(F)F (stereo not given), the outcome is reported as “inactive”.
O=C(O)C=C(C(F)(F)F)C(F)(F)F was tested, and the AC50 was 22.8 µM (active) and 30 µM (active).
FC(F)(F)C(F)(F)C(F)(F)CI was tested, and the outcome was “inactive”.
With FC(F)(F)C(F)(F)C(F)(F)C(F)(F)C(F)(F)C(F)(F)C(F)(F)I the outcome was “inactive”.
